Reference: PubChem BioAssay (NCATS)
Where “and” joins values, the source holds several entries; their conditions need not be identical. Identical values can stand only once. Inconclusive results are not listed. Calls of active or inactive are those of the source. Calls come from the whole dose curve; as a rule, active = well fitted curve in the direction sought with a large enough effect; inconclusive = small, poorly fitted or top-dose-only effect, or another doubt; inactive = no such curve, though single readings can be large or run the other way.
% is set by controls: 0 for no effect and ±100 for the full control effect; potency is the fitted concentration of half-maximal effect.

Experiment: qHTS Assay for Identifying Gametocytocidal Compounds (AID 743244);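 for max response: actives lower the fluorescent signal which means gametocytes are killed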
Details: P. falciparum 3D7 stage III-V gametocytes, alamarBlue, 72 h; max response: stronger effect = lower value
How it was run: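 Using 20,000 stage III–V 3D7 gametocytes per well, compounds were incubated 72 h under 37 °C/5% CO2. Viability was then assessed by 24 h alamarBlue reduction, measured fluorometrically at 525/598 nm.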
With `CO[C@H]1[C@@H](O)C[C@H](O[C@H]2[C@@H](O)C[C@H](O[C@H]3[C@@H](O)C[C@H](O[C@H]4CC[C@@]5(C)[C@H](CC[C@@H]6[C@@H]5C[C@@H](O)[C@]5(C)[C@@H](C7=CC(=O)OC7)CC[C@]65O)C4)O[C@@H]3C)O[C@@H]2C)O[C@@H]1C` the max response was -9.7% (inactive).
In the case of `C/C(=C\c1csc(C)n1)[C@@H]1C[C@@H]2O[C@]2(C)CCC[C@H](C)[C@H](O)[C@@H](C)C(=O)C(C)(C)[C@@H](O)CC(=O)O1`, the max response was 12.6% (inactive).
For `CC(=O)O[C@H]1C[C@H](O[C@H]2[C@@H](O)C[C@H](O[C@H]3[C@@H](O)C[C@H](OC4CC[C@@]5(C)[C@H](CC[C@@H]6[C@@H]5CC[C@]5(C)[C@@H](C7=CC(=O)OC7)CC[C@]65O)C4)O[C@@H]3C)O[C@@H]2C)O[C@H](C)[C@H]1O[C@@H]1O[C@H](CO)[C@@H](O)[C@H](O)[C@H]1O` (stereo partly drawn), the max response was 9.96% (inactive).
In the case of `Clc1ccc(Cl)cc1`, the max response was -1.73% (inactive).
In the case of `COC([CH2][Hg])CNC(=O)c1ccccc1OCC(=O)O` (stereo not drawn), the max response was 2.8% (inactive).
With `[H+].[H+].[Hg+2].[O-]B([O-])[O-].[c-]1ccccc1` the Potency was 3.55 µM (active).
For `C[C@H]1CC[C@]2(NC1)O[C@H]1C[C@H]3[C@@H]4CC[C@H]5C[C@@H](O)CC[C@]5(C)[C@H]4CC[C@]3(C)[C@H]1[C@@H]2C`, the max response was 2.92% (inactive).
In the case of `O=C1CN=C(c2ccccc2)c2cc(Cl)ccc2N1CC1CC1`, the max response was -0.952% (inactive).
With `CC1CCC(C(C)C)C(OC(=O)c2ccccc2N)C1` (stereo not drawn) the max response was 9.28% (inactive).
For `CCCCCCC(=O)O[C@H]1CC[C@H]2[C@@H]3CC[C@H]4CC(=O)C=C(C)[C@]4(C)[C@H]3CC[C@]12C`, the max response was 7.58% (inactive).
For `CCC1(CC)C(=O)NC(=O)N(C)C1=O`, the max response was -12.2% (inactive).
In the case of `Oc1ccc2c3c1O[C@H]1[C@@H](O)CC[C@@]4(O)[C@@H](C2)N(CC2CCC2)CC[C@]314`, the max response was 2.47% (inactive).
For `CN(C)CCCCCCN(C)C` (tested in a mixture with another compound), the max response was 14.8% (inactive).
For `CC[N+](C)(CC)CCOC(=O)C(O)(c1ccccc1)c1ccccc1`, the max response was 11.5% (inactive).
In the case of `C[C@]12CC[C@H](OS(=O)(=O)O)CC1=CC[C@@H]1[C@@H]2CC[C@]2(C)C(=O)CC[C@@H]12`, the max response was 33.6% (inactive).
In the case of `ClC1=C(Cl)[C@]2(Cl)[C@@H]3[C@H]4C[C@H]([C@@H]5O[C@H]45)[C@@H]3[C@@]1(Cl)C2(Cl)Cl`, the max response was 19.8% (inactive).
For `O=C(OCCN1CCCCC1)C(O)(c1ccccc1)c1ccccc1`, the max response was 6.84% (inactive).
With `c1ccc(C2(N3CCCC3)CCCCC2)cc1` the max response was -1.69% (inactive).
For `c1ccc2sc(SNC3CCCCC3)nc2c1`, the max response was 27.5% (inactive).
With `C[C@]12CC[C@H]3[C@@H](CC[C@@]45O[C@@H]4C(O)=C(C#N)C[C@]35C)[C@@H]1CC[C@@H]2O` the max response was -8.72% (inactive).
For `CCC/C=C/C=C/C(=O)O[C@H]1/C(=C/C(=O)OC)C[C@H]2C[C@H]([C@@H](C)O)OC(=O)C[C@H](O)C[C@@H]3C[C@H](OC(C)=O)C(C)(C)[C@](O)(C[C@@H]4C/C(=C/C(=O)OC)C[C@H](/C=C/C(C)(C)[C@]1(O)O2)O4)O3`, the max response was -10.9% (inactive).
With `CCN(CC)CCO[C@H]1CC[C@@]2(C)C(=CC[C@@H]3[C@@H]2CC[C@]2(C)C(=O)CC[C@@H]32)C1` the max response was -4.56% (inactive).
For `NCC[C@H](O)C(=O)N[C@@H]1C[C@H](N)[C@@H](O[C@H]2O[C@H](CN)[C@@H](O)[C@H](O)[C@H]2N)[C@H](O[C@@H]2O[C@H](CO)[C@@H](O)[C@H]2O)[C@H]1O`, the max response was 16.1% (inactive).
In the case of `CN[C@H]1C[C@@H](N)[C@H](O)[C@@H](O[C@@H]2O[C@H](CO)[C@H](O)[C@@H]3OC4(O[C@H]23)O[C@H](C(N)CO)[C@H](O)[C@H](O)[C@H]4O)[C@@H]1O` (stereo partly drawn), the max response was -0.708% (inactive) and -7.43% (inactive).
With `CCC1(c2ccccc2)C(=O)NC(=O)N(C)C1=O` (stereo not drawn) the max response was -0.22% (inactive).
For `O=c1ccc2cc(O[C@@H]3O[C@H](CO)[C@@H](O)[C@H](O)[C@H]3O)c(O)cc2o1`, the max response was 0.481% (inactive).
With `CC1(C)S[C@@H]2[C@H](N)C(=O)N2[C@H]1C(=O)O` the max response was -4.29% (inactive).
In the case of `Cc1ccccc1-n1c(CF)nc2ccc(N)cc2c1=O`, the max response was -0.397% (inactive).
